Structures are written as SMILES. “And” between values parts separate entries of the source, which are not always exact repeats. Equal entries are not always repeated. Compounds without any hit were thinned out: in the full panel of roughly 83,000, 20% have a hit.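 Step 1: grow cells in 96-well plates. Step 2: add test compound at a single concentration. Step 3: incubate 48 h. Step 4: record percent growth.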 The source made the active and inactive calls. The calls were made as follows: active = growth percent below 10; inactive = the rest.

This assay concerns MDA-MB-468 breast. Kind of assay: NCI-60 one-dose screen, 48 h (100 = growth as untreated, 0 = no growth, -100 = all killed). The following applies: 10 µM unless noted.
`COc1cc(C(=O)/C=C/c2c(-c3cccs3)nc3sccn23)cc(OC)c1OC`: the growth is -49.5% (active).
In the case of `CC1=NN(c2ccc(Cl)cc2)CC1(C)N=O` (stereo not given) it was 7.84% (active); in that of `Cc1ccc(-n2cc(/C=N/NC(=O)c3ccncc3)c(-c3ccc(S(C)(=O)=O)cc3)n2)cc1`, 100% (inactive).
Consider `COc1ccc(CN2C(=O)/C(=C\c3cc(OC)c(OC)c(OC)c3)c3cc(OC)ccc32)cc1`, for which the growth was 14% (inactive).
`FC(F)(F)Oc1ccc2c(c1)C[C@H]1C[C@@H](c3ccoc3)N2O1`: the growth was 118% (inactive).
Consider `COc1cc2cc(Oc3ccc(NC(=O)Nc4cccc(C(F)(F)F)c4)cc3)c(C)nc2cc1OCCN1CCCCC1`, for which the growth is -68.7% (active).
As for `COc1cc2c(c(OC)c1OC)CCC(c1cccc(C(=O)Nc3ccc(Br)cc3)c1)O2` (stereo not given), the growth was 38.2% (inactive).
In the case of `S=C1CCCCCN1` it was 108% (inactive).
The value for `C=C(CBr)[C@@H]1CC[C@]2(C(=O)O)CC[C@]3(C)[C@H](CC[C@@H]4[C@@]5(C)CCC(=O)C(C)(C)[C@@H]5CC[C@]43C)[C@@H]12` was 40.3% (inactive); that for `O=C(CCc1nnc2sc(Cc3ccccc3Cl)nn12)c1nc2ncccc2[nH]1` was 95.9% (inactive).
The value for `O=C1C2=C(CCN(Cc3ccccc3)C2)N2CCN=C2N1Cc1ccc(F)cc1F` was 5.49% (active); that for `CCC(c1ccccc1)C(CC)c1ccc(O)c(O)c1` (stereo not given) was 90.9% (inactive); that for `CCN1C(=O)/C(=C/N2N=C(c3ccc(Cl)cc3)CC2c2ccc(OC)cc2)SC1=S` (stereo not given) was 93.3% (inactive).
Consider `Cc1cn(C(C=O)OC(C=O)CO)c(=O)[nH]c1=O` (stereo not given), for which the growth is 113% (inactive).
On to `O=C1/C(=C/c2ccc([N+](=O)[O-])s2)Oc2ccccc21`, for which the growth is -34.1% (active).
In the case of `CC(C)(C)OC(=O)N1CCc2c(sc3ncnc(N/N=C/c4ccccc4Br)c23)C1` it was 71.5% (inactive); in that of `CC(=O)NCCN`, 105% (inactive).
The value for `N#CC1C(=O)c2ccccc2C1c1ccccc1` (stereo not given) was 94.3% (inactive) and 119% (inactive); that for `CCCCN(CCCC)c1ccc(C(=O)O)cc1` was 101% (inactive).
The value for `Cc1ccccc1NC(=O)c1sc2nc3c(cc2c1N)C(=O)CCC3` was -4.56% (active).
As to `O=C(CCl)Nc1ccc2c(c1)C(=O)c1ccc(NC(=O)CCl)cc1C2=O`, the growth was -75.7% (active).
For the molecule `COc1ccc(-c2cnnn2-c2nonc2-n2cccc2)cc1OC`, the growth was 40.1% (inactive).
In the case of `C=C(C)[C@@H]1CC[C@]2(C(=O)NC3CCCCC3)CC[C@]3(C)[C@H](CC[C@@H]4[C@@]5(C)CCC(=O)C(C)(C)[C@@H]5CC[C@]43C)[C@@H]12` it was 83.5% (inactive); in that of `COc1c(NC[C@H]2OC(O)[C@H](O)[C@@H](O)[C@@H]2O)c(=O)c1=O` (stereo not given in full), 94.1% (inactive); in that of `N#Cc1nc(-c2ccccc2)oc1S(=O)(=O)N1CCCCC1`, 21.8% (inactive).
The value for `Cc1cc(C(=O)/C=C/c2ccc[nH]2)ccc1-n1ccc(C(F)(F)F)n1` was 90.2% (inactive); that for `CC(C)(C)n1cc(-c2ccnc(NCCCNS(=O)(=O)c3ccc(Cl)cc3)c2)c(-c2cccc(O)c2)n1` was -44.5% (active); that for `COc1ccc(/C(=N\O)c2cc(C)c(OC)c(C)c2)cc1O` was 44.4% (inactive).
In the case of `Cc1ccc(S(=O)(=O)N(CCC(=O)O)c2ccccc2)cc1` it was 113% (inactive).
On to `CCN(CC)CC(O)c1cc(-c2ccc(Cl)cc2)nc2c(C)c(Cl)ccc12` (stereo not given), for which the growth is -88.6% (active).
For the molecule `COc1ccc(C(=O)Nc2ncc(Cc3cccc(Cl)c3)s2)cc1OC`, the growth is -1.51% (active).
In the case of `COc1ccccc1-n1c(SCc2cc(OC)c(OC)c(OC)c2)nc2ccc(Cl)cc2c1=O` it was 21.5% (inactive); in that of `O=C(COCc1c(-c2ccccc2)no[n+]1[O-])Nc1nc(-c2ccc(Cl)cc2)cs1`, 100% (inactive); in that of `CCCC(OC(C)=O)c1ccc2c(c1)OCO2` (stereo not given), 103% (inactive).
In the case of `O=C(CN1CCOCC1)Nc1nc(-c2cc3ccccc3oc2=O)cs1` it was 107% (inactive); in that of `N#Cc1c(-c2ccc(Br)cc2)cc(-c2c[nH]c3ccccc23)nc1N`, 7.56% (active).
The value for `Oc1nc(NCCc2ccccc2)sc1/C=C1\C=Nc2ncccc21` was -2.06% (active) and -14.5% (active).
Turning to `COc1cc2c(cc1OCCCN1Cc3ccc(OCCCCC(=O)N4CCC(CCN5CCCC5)CC4)cc3C1)N=C(N)C21CCCC1`, the growth is 17.4% (inactive).
The value for `CC1(C)CC[C@]2(C(=O)N3CCCN(CC#N)CC3)CC[C@]3(C)C(=CC[C@@H]4[C@@]5(C)CC[C@H](O)C(C)(C)[C@@H]5CC[C@]43C)[C@H]2C1` was 41.2% (inactive); that for `COc1ccc2c(ccn2C(=O)N2c3ccccc3Sc3ccccc32)c1` was 21.8% (inactive).

These data come from PubChem BioAssay (NCI).
